Laboratory results as given in PubChem BioAssay (NCATS).
Results filed as inconclusive are left out. Activity calls are given as the source filed them. Calls follow the shape of the dose curve; as a rule, active = well fitted cell-killing curve with a large enough effect; inconclusive = small, poorly fitted or top-dose-only effect, or effect the other way; inactive = no such curve, though single readings can be large or run the other way.

What was measured:
[1] = Quantitative High-Throughput drug screen in 47 multiple myeloma cell lines against the NCATS MIPE library collection: MM1R_ATCC cell viability assay (AID 1918981); also: nearly all actives have a fitted effect of over 35% in size
How it was run: (§1)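 Readout: median RLU from CellTiter-Glo after 5 min at room temperature. Preceding step was 48 h drug treatment of 500 cells/well at 37 °C, 5% CO2, with DMSO-only and media-only control wells.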

[2] = Quantitative High-Throughput drug screen in 47 multiple myeloma cell lines against the NCATS MIPE library collection: KMS28PE_JCRB cell viability assay (AID 1918983); also: nearly all actives have a fitted effect of over 35% in size
How it was run: as §1

[3] = Quantitative High-Throughput drug screen in 47 multiple myeloma cell lines against the NCATS MIPE library collection: L363_DSMZ cell viability assay (AID 1918984); settings: L363 myeloma viability, CellTiter-Glo ATP luminescence, 48 h; viability (% of control): at 45.8 µM (top of the series); also: nearly all actives have a fitted effect of over 40% in size
How it was run: as §1

[4] = Quantitative High-Throughput drug screen in 47 multiple myeloma cell lines against the NCATS MIPE library collection: KMS34_JCRB cell viability assay (AID 1918985); also: nearly all actives have a fitted effect of over 40% in size
How it was run: as §1

[5] = Quantitative High-Throughput drug screen in 47 multiple myeloma cell lines against the NCATS MIPE library collection: OCIMY7_PLB cell viability assay (AID 1918987); settings: OCI-MY7 myeloma viability, CellTiter-Glo ATP, 48 h; viability (% of DMSO): at 45.8 µM (top of the series); also: nearly all actives have a fitted effect of over 65% in size
How it was run: as §1

[6] = Quantitative High-Throughput drug screen in 47 multiple myeloma cell lines against the NCATS MIPE library collection: OCIMY5_PLB cell viability assay (AID 1918988); also: nearly all actives have a fitted effect of over 65% in size
How it was run: as §1

[7] = Quantitative High-Throughput drug screen in 47 multiple myeloma cell lines against the NCATS MIPE library collection: OPM1_PLB cell viability assay (AID 1918989); also: nearly all actives have a fitted effect of over 40% in size
How it was run: as §1

[8] = Quantitative High-Throughput drug screen in 47 multiple myeloma cell lines against the NCATS MIPE library collection: SKMM1_PLB cell viability assay (AID 1919863); settings: SKMM1 myeloma viability, CellTiter-Glo ATP, 48 h; viability: hits give low values; also: nearly all actives have a fitted effect of over 35% in size
How it was run: as §1

[9] = Quantitative High-Throughput drug screen in 47 multiple myeloma cell lines against the NCATS MIPE library collection: XG6_PLB cell viability assay (AID 1919865); also: nearly all actives have a fitted effect of over 40% in size
How it was run: as §1

[10] = Quantitative High-Throughput drug screen in 47 multiple myeloma cell lines against the NCATS MIPE library collection: XG1_PLB cell viability assay (AID 1919866); also: nearly all actives have a fitted effect of over 35% in size
How it was run: as §1

[11] = Quantitative High-Throughput drug screen in 47 multiple myeloma cell lines against the NCATS MIPE library collection: UTMC2_PLB cell viability assay (AID 1919868); settings: CellTiter-Glo ATP luminescence, 48 h; viability (% of DMSO control): at 45.8 µM (top of the series); also: nearly all actives have a fitted effect of over 55% in size
How it was run: as §1

[12] = Quantitative High-Throughput drug screen in 47 multiple myeloma cell lines against the NCATS MIPE library collection: PE2_PLB cell viability assay (AID 1919869); also: nearly all actives have a fitted effect of over 35% in size
How it was run: as §1

[13] = Quantitative High-Throughput drug screen in 47 multiple myeloma cell lines against the NCATS MIPE library collection: PCM6_Riken cell viability assay (AID 1919870); also: nearly all actives have a fitted effect of over 30% in size
How it was run: as §1

[14] = Quantitative High-Throughput drug screen in 47 multiple myeloma cell lines against the NCATS MIPE library collection: RPMI8226_ATCC cell viability assay (AID 1919871); also: nearly all actives have a fitted effect of over 30% in size
How it was run: as §1

[15] = Quantitative High-Throughput drug screen in 47 multiple myeloma cell lines against the NCATS MIPE library collection: LP1_DSMZ cell viability assay (AID 1918982); also: nearly all actives have a fitted effect of over 35% in size
How it was run: as §1

[16] = Quantitative High-Throughput drug screen in 47 multiple myeloma cell lines against the NCATS MIPE library collection: U266_ATCC cell viability assay (AID 1919864); also: nearly all actives have a fitted effect of over 35% in size
How it was run: as §1

[17] = Quantitative High-Throughput drug screen in 47 multiple myeloma cell lines against the NCATS MIPE library collection: VP6_DJ cell viability assay (AID 1919867); also: nearly all actives have a fitted effect of over 40% in size
How it was run: as §1

[18] = Quantitative High-Throughput drug screen in 47 multiple myeloma cell lines against the NCATS MIPE library collection: OPM2_DSMZ cell viability assay (AID 1919872); also: nearly all actives have a fitted effect of over 30% in size
How it was run: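 Myeloma cell lines, 500 cells per well, exposed to MIPE 4.0 library compounds for 48 h at 37C, 5% CO2. Viability from ATP by CellTiter-Glo luminescence; normalised to DMSO (100%) and media-only (0%) wells.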

[19] = Quantitative High-Throughput drug screen in 47 multiple myeloma cell lines against the NCATS MIPE library collection: KMS11_JCRBsus cell viability assay (AID 1919873); also: nearly all actives have a fitted effect of over 50% in size
How it was run: as §1

[20] = Quantitative High-Throughput drug screen in 47 multiple myeloma cell lines against the NCATS MIPE library collection: KMS28BM_JCRB cell viability assay (AID 1919874); also: nearly all actives have a fitted effect of over 35% in size
How it was run: as §1
Potency is read from the fitted curve at half-maximal effect.

CN[C@@H]1CN(c2ccc3c(=O)c(C(=O)O)cn(-c4nccs4)c3n2)C[C@@H]1OC
inactive: Potency [3]
active: Potency [1] 0.407 µM | Potency [2] 18.2 µM | Potency [4] 5.12 µM | Potency [5] 5.75 µM | Potency [6] 12.9 µM | Potency [7] 14.4 µM | Potency [8] 7.24 µM | Potency [9] 1.62 µM | Potency [10] 7.24 µM | Potency [11] 1.29 µM | Potency [12] 1.82 µM | Potency [13] 3.23 µM | Potency [14] 12.9 µM

CNc1nc(-c2ccc3c(N)n[nH]c3c2)cc(N2C[C@@H](C(=O)NC3CCCCC3)CC[C@@H]2C)n1
active: Potency [1] 18.7 µM | Potency [15] 2.64 µM | Potency [4] 20.9 µM | Potency [5] 0.0662 µM | Potency [7] 23.5 µM | Potency [16] 16.6 µM | Potency [9] 20.9 µM | Potency [10] 20.9 µM | Potency [17] 5.9 µM | Potency [12] 6.62 µM | Potency [13] 18.7 µM | Potency [18] 23.5 µM | Potency [19] 5.26 µM | Potency [20] 23.5 µM

CCOC(=O)N1c2ccc(C(F)(F)F)cc2[C@@H](N(Cc2cc(C(F)(F)F)cc(C(F)(F)F)c2)C(=O)OC)C[C@H]1CC
inactive: Potency [3] | Potency [5] | Potency [13]
active: Potency [1] 2.96 µM | Potency [2] 4.69 µM | Potency [4] 5.26 µM | Potency [6] 4.69 µM | Potency [7] 3.32 µM | Potency [14] 9.35 µM | Potency [18] 9.35 µM

COc1ccc(-c2cc(=O)c3c(O)cc(O[C@@H]4O[C@H](CO[C@@H]5O[C@@H](C)[C@H](O)[C@@H](O)[C@@H]5O)[C@@H](O)[C@H](O)[C@@H]4O)cc3o2)cc1O
inactive: Potency [1] | Potency [2] | Potency [3] | Potency [4] | viability [8] 120% | Potency [14] | Potency [18] | Potency [19] | Potency [20]
active: Potency [5] 10.5 µM | Potency [6] 18.7 µM | Potency [16] 18.7 µM | Potency [9] 9.35 µM | Potency [10] 8.33 µM | Potency [17] 14.8 µM | Potency [12] 23.5 µM | Potency [13] 11.8 µM

O=C(NC[C@H](O)CO)c1ccncc1Nc1ccc(I)cc1F
active: Potency [1] 13.2 µM | Potency [3] 13.2 µM | Potency [4] 1.18 µM | Potency [7] 18.7 µM | Potency [8] 8.33 µM | Potency [16] 20.9 µM | Potency [9] 7.43 µM | Potency [10] 14.8 µM | Potency [17] 10.5 µM | Potency [12] 5.26 µM | Potency [13] 16.6 µM | Potency [14] 0.833 µM | Potency [19] 2.64 µM
inactive: Potency [15] | Potency [20]

Cc1ccc(NC(=O)Nc2cc(C(F)(F)F)ccc2F)cc1Nc1ccc2c(c1)NC(=O)C2=Cc1ccc[nH]1
active: Potency [1] 26.4 µM | Potency [15] 26.4 µM | Potency [3] 7.43 µM | Potency [6] 23.5 µM | Potency [7] 4.69 µM | Potency [9] 5.26 µM | Potency [10] 6.62 µM | Potency [17] 5.26 µM | Potency [11] 8.33 µM | Potency [12] 4.18 µM | Potency [13] 3.32 µM

CC1(C)[C@H]2CC[C@]3(C)[C@@H](C(=O)C=C4[C@@H]5C[C@@](C)(C(=O)O)CC[C@]5(C)CC[C@]43C)[C@@]2(C)CC[C@@H]1O
inactive: Potency [1] | Potency [15] | Potency [7] | Potency [16] | Potency [9] | Potency [10] | Potency [17] | Potency [11] | Potency [12] | Potency [13] | Potency [18] | Potency [19] | Potency [20]
active: Potency [2] 18.7 µM | Potency [8] 11.8 µM

CCCCCCOC(=O)N=C(N)c1ccc(NCc2nc3cc(C(=O)N(CCC(=O)OCC)c4ccccn4)ccc3n2C)cc1
active: Potency [1] 20.9 µM | Potency [15] 14.8 µM | Potency [3] 13.2 µM | Potency [6] 20.9 µM | Potency [9] 11.8 µM | Potency [12] 13.2 µM | Potency [13] 20.9 µM | Potency [14] 18.7 µM | Potency [19] 18.7 µM

CCC(=O)N1CCN(c2ccc(-n3c(=O)ccc4cnc5ccc(-c6cnc7ccccc7c6)cc5c43)cc2C(F)(F)F)CC1
active: Potency [1] 0.0372 µM | Potency [2] 0.0093 µM | Potency [4] 0.0059 µM | Potency [5] 16.6 µM | Potency [7] 0.0132 µM | Potency [11] 0.0469 µM | Potency [12] 0.0093 µM | Potency [18] 0.0264 µM
inactive: Potency [3]

CC[C@H](C=C[C@@H](C)[C@H]1CC[C@H]2[C@@H]3CC=C4C[C@@H](O)CC[C@]4(C)[C@@H]3CC[C@]12C)C(C)C
active: Potency [9] 1.02 µM | Potency [10] 1.02 µM | Potency [12] 0.0575 µM | Potency [13] 0.575 µM | Potency [19] 5.12 µM
inactive: Potency [1] | Potency [15] | Potency [3] | Potency [4] | Potency [7] | viability [8] 119% | Potency [11] | Potency [14] | Potency [18]

CCc1cc(-c2n[nH]c(C)c2-c2ccc3c(c2)OCCO3)c(O)cc1O
active: Potency [1] 6.62 µM | Potency [2] 4.18 µM | Potency [3] 0.148 µM | Potency [4] 3.32 µM | Potency [5] 1.66 µM | Potency [6] 3.72 µM | Potency [7] 6.62 µM | Potency [16] 7.43 µM | Potency [9] 9.35 µM | Potency [10] 4.18 µM | Potency [17] 4.18 µM | Potency [12] 8.33 µM | Potency [13] 8.33 µM | Potency [14] 6.62 µM | Potency [18] 7.43 µM | Potency [19] 1.87 µM | Potency [20] 11.8 µM

C[C@H]1COC2=C1C(=O)C(=O)c1c2ccc2c1CCCC2(C)C
active: Potency [1] 20.9 µM | Potency [15] 18.7 µM | Potency [5] 13.2 µM | Potency [6] 20.9 µM | Potency [7] 20.9 µM | Potency [8] 14.8 µM | Potency [17] 16.6 µM | Potency [11] 9.35 µM | Potency [12] 26.4 µM
inactive: Potency [3] | Potency [20]
